Screens as filed in PubChem.
Sm TGR block = inhibitors of Schistosoma mansoni thioredoxin glutathione reductase | Q962Y6 | purified TGR, DTNB reduction, TNB absorbance 405 nm | Potency, µM (top dose mostly 114 µM), inactives show at the top dose activity change, negative = inhibition, actives largely listed as inhibitors | 3% of 360,000 active | AID 485364; active means well fitted inhibition curve with a large enough effect; inconclusive means small, poorly fitted or top-dose-only effect; inactive means no such curve, though single readings can be large or run the other way; further: potency means the concentration at half of the fitted maximal effect; on the % scale 0 is the no-effect control and ±100 the full control effect; nearly all actives have a fitted effect of over 60% in size
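TGR 20 nM + NADPH 100 uM (dispensed conc.), cpd preinc 15 min RT; start with NADPH (500 uM addition) then DTNB (15 mM addition). Kinetic TNB absorbance, 405 nm filter. Four-parameter Hill fit across titration.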
FMDV antiviral = foot and mouth disease virus antiviral activity; FMDV antiviral cell-based qHTS; Potency, µM (doses to about 57.9 µM), inactives show at the top dose activity change, negative = inhibition, most hits filed as inhibitors; 1.2% of 410,000 active; AID 1159524; calls by dose curve; tested in HEK293T cells; further: read-out not given here; potency means the concentration at half of the fitted maximal effect; on the % scale 0 is the no-effect control and ±100 the full control effect; nearly all actives have a fitted effect of over 45% in size
CHX counter = counter-screen hit for Shiga toxin inhibitors, cycloheximide. 12% of 300,000 active. max response, %. AID 2314. cell reporter, cycloheximide protein synthesis inhibition counterscreen; in the data active means max response mostly above about 13%, no sharp cut-off; inactive means mostly below about 14%; further: read at 38.3 µM for the half of the compounds with a filed dose; 0% is about no effect
Shiga inhibitor = inhibitors of Shiga toxin in Vero cells. Vero cells, Shiga toxin protein synthesis inhibition reporter. inhibition, % at 38.7 µM. 9.2% of 290,000 active. AID 2315; in the data active means inhibition mostly above about 28%, no sharp cut-off; inactive means mostly below about 43%; further: 0% is about no effect
* marks the source's active call; other numbers are inactive results; ? = inconclusive; . = no result shown; [ ] = another dose, or the depositor's remark. The list is not random: actives were taken first. Their share in the collection is about 12%.

SMILES	Sm TGR block	FMDV antiviral	CHX counter	Shiga inhibitor
Fc1ccc(C(Nc2ccccc2Cl)c2nnc(-c3ccccc3Cl)o2)cc1 (stereo not given)	11%	-14%	.	.
Cn1ncc2c(N3CCN(c4cccc(Cl)c4)CC3)ncnc21	2%	16µM*	.	.
Oc1ccc(Cn2ccnc2)c2cccnc12	22µM*	11%	-2	-6
CC[C@H](C)[C@H](NC(=O)[C@H](CO)NC(=O)[C@H](C)NC(=O)[C@H](C)NC(=O)[C@H](CCC(N)=O)NC(=O)[C@H](CCCCN)NC(=O)[C@H](CCCN=C(N)N)NC(=O)[C@@H](N)CS)C(=O)N[C@@H](CCCCN)C(=O)N[C@H](C(=O)N[C@@H](C)C(=O)N[C@H](C(=O)N[C@@H](CO)C(=O)O)C(C)C)C(C)C	.	.	-5	13
Cc1ccc(NS(=O)(=O)c2ccc(NC(=O)N3CCCC3)cc2)cc1C	-2%	-14%	.	.
CCN(C(=O)c1cn(-c2ccc(OC)cc2)c(=O)c2ccccc12)c1cccc(Cl)c1	-7%	-9%	.	.
CNc1nc(Nc2ccc(Br)cc2)nc(N)c1[N+](=O)[O-]	-6%	22%	24*	51*
Cc1ccc(CNC(=O)C2CCN(c3ncnc4c3nc3n4CCCCC3)CC2)cc1	-1%	-2%	.	.
CCOC(=O)c1ccc(N2C(=O)c3n[nH]c(C)c3C2c2ccc(O)cc2)cc1 (stereo not given)	35µM*	-18%	2	-3
Cc1cc(C)nc(SCC2COc3ccccc3O2)n1 (stereo not given)	13%	12%	24	79*
CC(=O)Nc1ccc(SC[C@H](CC(C)C)N2CCN(CC(C)C)CCC2=O)cc1	?	0%	-6	-4
O=C(Nc1ccc(C(F)(F)F)cc1)N1CCC(N2CCCCC2)CC1	8%	-13%	.	.
CCOc1cc(CNc2ccc(N(C)C)cc2)cc(Br)c1OCC(=O)NC(C)(C)C	-31%	14µM*	36*	38*
C/C(=N\OC(=O)NC(C)C)c1sc(-c2ccc(Cl)cc2)nc1C	-1%	-22%	34*	112*
C#C[C@]1(OC(C)=O)CC[C@H]2[C@@H]3CCC4=CC(=O)CC[C@@H]4[C@H]3CC[C@@]21C	.	.	6	-5
Cc1ccc(C)c(Nc2ccc(C(=O)NCCc3ccccc3)cn2)c1	-5%	-8%	22*	14
O=C(N/N=C/c1coc2ccccc2c1=O)c1ccccc1	?	-17%	1	-3
COc1ccc(C(=O)Nc2ccccc2C(=O)Nc2ccc(C(=O)O)cc2)cc1	35%	17%	11*	35
Cc1ccc(CCNC(=O)c2ccc3c(c2)c(C)c(C)n3Cc2ccccc2)cc1	2%	-17%	.	.
Cc1cc2c(C)nc(-c3ccccc3)nc2o1	-3%	73%	39*	107*
O=C1N/C(=C/c2ccc(N3CCOCC3)o2)C(=O)N1c1cccc(Cl)c1	2.8µM*	-17%	22*	23
CC(C)(C)c1ccc(C(=O)Nc2ccc(CC(=O)O)cc2)o1	-6%	0.79µM*	-12	-19
CCCC(=O)Nc1ccc2nc(SCC(=O)Nc3ccc(N4CCOCC4)c(Cl)c3)sc2c1	8%	?	52*	150*
O=C(O)C1C2CCC(C2)C1C(=O)Nc1nc2ccccc2s1 (stereo not given)	-1%	29%	8	14
COc1ccc(-n2nc(C(=O)Nc3ccccc3OC)c3c4ccccc4n(C)c3c2=O)cc1Cl	3%	-8%	.	.
SMILES	Sm TGR block	FMDV antiviral	CHX counter	Shiga inhibitor
CC/C(=N\NC(=O)c1c(C)nc2ccccn12)c1ccccc1	-6%	-14%	1	-5
CN1C(=O)C(O)(CC(=O)/C=C/c2ccco2)c2cc(Br)ccc21 (stereo not given)	18µM*	-4%	-3	-11
Cc1ccc2c(c1)C(c1ccncc1)=NNC(c1ccc(F)cc1)=N2	-7%	7%	16	16
O=C(NC(N1CCCC1)C(Cl)(Cl)Cl)c1ccccc1 (stereo not given)	3.5µM*	16%	3	15
Cc1ccc2c(=O)cc(C(=O)Nc3ccc(S(=O)(=O)N4CCCCCC4)cc3)oc2c1	0%	-8%	.	.
COc1cc(/C=C(\NC(C)=O)C(=O)Nc2cccc(O)c2)ccc1OC(C)=O	50µM*	22%	7	12
CSC(=S)N/N=C/c1ccccc1	5%	7%	25*	27*
CCn1ccnc1CN(C)Cc1nc(-c2cccc(Cl)c2)no1	-6%	51%	30*	49
CN1CCN(C(=O)c2c(NC(=O)c3ccco3)sc3c2CCC(C(C)(C)C)C3)CC1 (stereo not given)	-1%	-11%	6	26
O=C1CSC(=S)N1N=Cc1ccccc1O	.	10%	.	.
Fc1ccc(-c2nc(Nc3cccc(C(F)(F)F)c3)nc3c2COc2ccccc2-3)cc1	-8%	-3%	.	.
CC(=O)N1CCc2cc(S(=O)(=O)NC(Cc3ccccc3)C(=O)Nc3ccc(C)cc3C)ccc21 (stereo not given)	-1%	9%	.	.
CCOC(=O)C1CCN(S(=O)(=O)c2ccc(-c3nc4ccccc4s3)s2)CC1	1%	19%	45*	69*
COc1ccccc1Cn1c(C(C)C)nc2ccccc21	3%	-18%	-3	-11
CCC(=O)N1CCn2c1nc1ccccc12	1%	24%	-1	-17
CC1CC(C)CN(C(=O)COC(=O)c2cc3ccccc3cc2O)C1 (stereo not given)	0%	-13%	11	26
O=C(Cc1cnn(-c2ccccc2)c1)c1ccc(O)c(O)c1O	?	2%	17*	35
Cc1ccccc1C(=O)Nc1cccc(C(=O)N/N=C/c2ccccn2)c1	15%	8%	12*	26
Cc1ccc(-c2cc(C(=O)N/N=C/c3c[nH]c4ccccc34)[nH]n2)cc1	1%	-1%	47*	51*
O=C(COC(=O)C1CC2C=CC1C2)NCCc1ccccc1 (stereo not given)	4%	44%	20*	25
CC(CNC(=O)Cn1cnc2c(NCc3ccccc3)ncnc21)c1ccccc1 (stereo not given)	.	-28%	.	.
O=C(O)c1ccc(O)cc1O	-5%	-1%	.	.
Cc1ccc(O)c(C2=NNC(O)(C(F)(F)F)C2)c1 (stereo not given)	2%	-15%	8	-9
Cc1cccc(NC(=O)Cn2cc(C(=O)C3CCCCC3)c3ccccc32)c1	-1%	-10%	.	.
COc1cccc(NC(=S)NN=C2CCCCCC2)c1	8%	44%	26*	53*
SMILES	Sm TGR block	FMDV antiviral	CHX counter	Shiga inhibitor
CSc1ccc(C2C(C#N)=C(N)N(c3ccccc3)C3=C2C(=O)CCC3)cc1 (stereo not given)	0%	-11%	17	-6
CCn1cc(Br)c(C(=O)Nc2ccc(C(=O)OC(C)C)cc2)n1	-23%	21%	36	55
CS(=O)(=O)c1ccccc1C(=O)Nc1nc2ccccc2[nH]1	15%	-4%	13	14
Cc1cccc(CNC(=O)C2CCN(S(=O)(=O)c3cccc4nonc34)CC2)c1	4%	-18%	.	.
CC(=O)N[C@H]1CSSC[C@@H](C(=O)N2CCC[C@H]2C(=O)N2CCC[C@H]2C(=O)N[C@@H](CCCCN)C(=O)N[C@@H](CC(=O)O)C(N)=O)NC(=O)CNC(=O)[C@H](Cc2c[nH]c3ccccc23)NC(=O)[C@H](CCCNC(=N)N)NC(=O)[C@@H](Cc2ccc3ccccc3c2)NC(=O)[C@H](Cc2cnc[nH]2)NC(=O)[C@H](CCC(=O)O)NC1=O	.	.	-6	-12
O=C(NCCNC(=O)c1cccs1)c1ccco1	-21%	-17%	-4	32
